Experimental data: the supplement of paper PMC5499739
In all, about 16,000 sequences were measured (“Z-score”: median about -0.37, highest 2% from about 3.1 on). This is one part of a sample in which the highest values are shown more often than they occur.

What follows are sequences tested on RBM10 RRM1-ZnF-RRM2 (GST-tagged construct) (assay: RNAcompete 7-mer binding Z-score; higher = stronger binding preference).
Procedure: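 RNAcompete: 20 pmol GST-tagged RBM10 RNA-binding constructs were incubated with a designed RNA pool of about 241,000 sequences up to 41 nt (1.5 nmol) on glutathione beads for 30 min at 4 °C and washed. Bound RNAs were identified by microarray hybridisation. Each RNA 7-mer is scored by a one-sided Z-score of its enrichment, computed over probes that contain the 7-mer within longer pool sequences.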

Row | Sequence | RNAcompete 7-mer binding Z-score
1 | AAGGGAG | 4.04
2 | GGGAAUU | 1.91
3 | AAUGGGC | 2.92
4 | GUAGGGA | 4.26
5 | GCUGGGA | 1.69
6 | UUCCCUG | -0.737
7 | AAAGGAA | 3.51
8 | AGAGACC | -0.774
9 | GGGUAAG | 3.97
10 | CCGAUCU | -0.938
11 | CUACUAU | -0.657
12 | GCGGGUG | 2.75
13 | UAUUGCG | -0.278
14 | UGUUUUU | -0.46
15 | AUGGGAA | 4.29
16 | GGUGGAA | 3.71
17 | GUCUAUA | -0.479
18 | UGUGUGG | 1.79
19 | GCGAGGG | 3.86
20 | CUAGGAG | 0.534
21 | AAGGAAC | 2.66
22 | UAAGGUG | 2.07
23 | AAGGUGU | 2.26

Row | Sequence | RNAcompete 7-mer binding Z-score
24 | CGAACGG | 1.41
25 | AGGGUAA | 4.77
26 | GCAGGGG | 3.15
27 | GGUGGGU | 3.47
28 | AGAACAU | -0.398
29 | AUCGGCG | 0.337
30 | GCACGGU | 0.519
31 | AAGGGCU | 1.39
32 | UUAGCUC | -0.781
33 | CCUAUAU | -0.799
34 | CCUCGGC | -0.701
35 | GAUAAGG | 3.81
36 | AAGGUGC | 2.55
37 | GGGCAGA | 2.25
38 | CAUUUCU | -0.872
39 | GAGGUGG | 3.37
40 | AGAUGGU | 1.63
41 | UGUGGGU | 2.9
42 | UGCGACG | 0.13
43 | AAGGGCG | 3.12
44 | GUGGGCG | 3.37
45 | CAAGGGG | 3.03
46 | AUGGGUC | 2.15

Row | Sequence | RNAcompete 7-mer binding Z-score
47 | GUGGUGG | 3.78
48 | CAUGCUU | -0.861
49 | GCGGUAU | 0.574
50 | UCCCCAA | -0.639
51 | CAGGGGA | 2.8
52 | UGGGAAU | 2.42
53 | CAGCGGG | 2.5
54 | UGGUAAG | 1.73
55 | GGGGGCA | 2.33
56 | UCAUACA | -0.464
57 | GUCUCCU | -0.694
58 | UAGGGCA | 2.23
59 | AAGAGGU | 1.66
60 | CUGGUGG | 1.22
61 | GAGCGAG | 3.3
62 | AUUCGAG | -0.114
63 | AACUUUA | -0.679
64 | UGGAUGC | 0.778
65 | CUUGGUC | -0.821
66 | AUAGACA | 0.0532
67 | UAGGGAC | 2.24
68 | UGAGCAU | -0.0634
69 | GAGAGGG | 2.75

Row | Sequence | RNAcompete 7-mer binding Z-score
70 | AGGGAAC | 3.06
71 | CGAGGGA | 3.11
72 | UCGAAAG | -0.00148
73 | GGCGAAA | 1.35
74 | UCGGGAG | 1.18
75 | CAUGGGA | 2.16
76 | CGGGUAG | 2.23
77 | ACGAGGC | 0.742
78 | GGGAGCC | 0.891
79 | AAAAGGG | 3.58
80 | GAACGGC | 0.84
81 | UGGGGUA | 3.36
82 | AAUGCGA | 0.286
83 | ACAGGAG | 2.7
84 | AGGGCUA | 1.17
85 | GGUAAUU | 0.789
86 | UUAGUAA | -0.355
87 | AAAGGAC | 2.6
88 | ACCCAGC | -0.785
89 | ACGUUUC | -0.912
90 | AUUUUCU | -0.803
91 | CGUGGGA | 2.39
92 | GGACAGG | 3.23

Row | Sequence | RNAcompete 7-mer binding Z-score
93 | GGAGGUU | 2.23
94 | AAGGGGU | 4.33
95 | UGGUUGA | 1.31
96 | AUUGGGA | 2.99
97 | GGGGGCG | 2.58
98 | AAAGCUC | -0.53
99 | UAAGGGG | 3.11
100 | UUGGAAU | 0.57
101 | AAGUGGU | 1.6
102 | AUCGAGA | 0.352
103 | UGGAUGA | 1.82
104 | GAUGAGG | 3.6
105 | CAGGAAA | 1.26
106 | CCUUGUC | -0.89
107 | GGGAUGC | 2.65
108 | GUCUAAC | -0.486
109 | GAGGUAA | 2.53
110 | AAAAUUU | -0.544
111 | AACGGAA | 1.91
112 | CGUAAGG | 0.844
113 | AGCAGGG | 3.39
114 | CUGGGGC | 0.956
115 | AAGAAGA | 1.03

Row | Sequence | RNAcompete 7-mer binding Z-score
116 | GGCCGUA | 0.0786
117 | CAAAGGU | 1.62
118 | CAACUAC | -0.628
119 | GAGACCG | -0.0452
120 | UGUGGAG | 2.47
121 | CAGGGUU | 2.05
122 | UUGCUGA | -0.486
123 | AUCCCUC | -0.759
124 | AUAGUGG | 1.69
125 | GAGGAGG | 2.99
126 | AGGGUCA | 1.51
127 | UAAUGGA | 1.64
128 | AGCAAGU | -0.0343
129 | AGUGGGG | 4.66
130 | CUGUGUA | -0.417
131 | UCAGCGU | -0.26
132 | AGGGAAU | 3.2
133 | UCCCCCU | -0.566
134 | AAGGGUU | 3.94
135 | AAUUGUG | -0.00512
136 | ACUUGGU | -0.267
137 | GUGGAGG | 4.09
138 | ACCUACA | -0.814

Row | Sequence | RNAcompete 7-mer binding Z-score
139 | UAAAGGA | 1.64
140 | GAAGGGU | 4.15
141 | CGAAGCC | -0.449
142 | GUCCGUA | -0.471
143 | CAGGGGG | 2.58
144 | UUGGGUU | 2.05
145 | GAUAUUG | 0.283
146 | CCCAAUA | -0.759
147 | UUGACGG | 0.399
148 | UGAAGAU | -0.00877
149 | CAUGUGU | -0.151
150 | UCUUAGC | -0.817
151 | AGGUUGG | 2.71
152 | ACGGGUG | 3.24
153 | GAAAUCU | -0.46
154 | GGUAGGC | 2.65
155 | GUGGGUC | 2.4
156 | AGGUUGU | 0.691
157 | ACGUGGG | 2.48
158 | GAUAUGA | 0.643
159 | UGUAGGA | 1.9
160 | UGGCUAU | -0.00148
161 | GGCCAUG | 0.181

Row | Sequence | RNAcompete 7-mer binding Z-score
162 | CAGGGUA | 2.88
163 | AAGUUUU | -0.329
164 | UAGGCGG | 1.79
165 | GAAGGUC | 1.25
166 | ACAAUCU | -0.795
167 | AUGGGGU | 3.91
168 | AAGUGGG | 3.5
169 | UAGGGAU | 2.48
170 | AAAAGGA | 3.25
171 | CGGUUGA | 0.876
172 | UGUGGUG | 1.57
173 | CAUAACU | -0.592
174 | CGCCGAA | -0.646
175 | CCAGGGG | 1.43
176 | AUGACCC | -0.57
177 | GGGCGGA | 3.09
178 | AGGUGGA | 3
179 | GUUAGGU | 1.89
180 | CACGUUA | -0.406
181 | CACGUGC | -0.428
182 | GGAAGGC | 3.04
183 | AAGCUCA | -0.635
184 | GUAGGGU | 4.48
